Hits are enriched below; roughly 19% of the tested compounds scored in any of these assays.
HT1080NT lethal = kills 2HG-producing HT-1080-NT fibrosarcoma cells; 360,000 compounds, 1.6% hits; Potency, µM (highest dose often 46.1 µM), without a hit: at the highest dose activity, negative = less viability, usual class: cytotoxic; HT-1080-NT fibrosarcoma viability, CellTiter-Glo ATP luminescence, 48 h;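 further: NT is the 2HG producing partner of a matched IDH1 knockdown line; potency means the concentration at half of the fitted maximal effect; 0% = DMSO-treated cells and -100% = media-only wells without cells; nearly all actives have a fitted effect of over 55% in size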
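Toxicity toward the 2HG-producing NT line was scored as %Activity, normalised to DMSO and no-cell wells, from CellTiter-Glo luminescence after 48 hours' treatment.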
DT40 TDP1 no CPT = qHTS for Inhibitors of human tyrosyl-DNA phosphodiesterase 1 (TDP1): qHTS in cells in absence of CPT; DT40 Tdp1-/- hTDP1 cells, no CPT, ATP luminescence, 48 h; 420,000 compounds, 15% hits; AID 686978, 2013; Potency, µM (series often up to 46.2 µM), for the others: top-dose activity change, negative = growth inhibition, actives largely listed as inhibitors; further: potency means the concentration at half of the fitted maximal effect; nearly all actives have a fitted effect of over 55% in size
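Luminescent ATP content (CellTiter-Glo) served as the growth readout. Knockout chicken DT40 cells expressing human TDP1 were exposed to compounds without camptothecin for a minimum 48 hr at 37 °C.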
uPA surface inh = cell surface uPA generation inhibition. 330,000 compounds, 0.31% hits. cell surface uPA generation assay, qHTS. Potency, µM (series often up to 38.3 µM), for inactives: at the highest dose activity change, negative = inhibition, most hits filed as inhibitors. AID 540303; active means well fitted inhibition curve with a large enough effect; inconclusive means small, poorly fitted or top-dose-only effect; inactive means no such curve, though single readings can be large or run the other way; tested in mouse RAW 264.7 cells; further: potency means the concentration at half of the fitted maximal effect; nearly all actives have a fitted effect of over 55% in size
IL-1B inflam inh = inflammasome signaling inhibition, IL-1 beta readout | THP-1 LPS/ATP IL-1B secretion, AlphaLISA, 16 h; stronger effect = lower value | activity change, % at 57.5 µM | 360,000 compounds, 4.7% hits | AID 743279; in the data active means activity change below about -50%; inconclusive means mostly about -30% to -49%
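Secreted IL-1B measured by AlphaLISA bead assay after 16 h compound exposure of THP-1 cells; compounds (final up to 57.5 uM) added 1 h before LPS (250 ng/mL) and ATP (1.25 mM) stimulation; lower signal means less secretion.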
DT40 TDP1 CPT = DT40-hTDP1 cell growth loss with CPT. chicken DT40 Tdp1-/-;hTDP1 cells + 20 nM CPT, ATP luminescence, 48 h. Potency, µM (series often up to 46.2 µM), for inactives: top-dose activity change, negative = growth inhibition, actives largely listed as inhibitors. 420,000 compounds, 12% hits. AID 686979; further: potency means the concentration at half of the fitted maximal effect; nearly all actives have a fitted effect of over 55% in size
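Chicken DT40 Tdp1-/- cells stably complemented with human TDP1 were seeded at 400 cells/well in medium containing 20 nM camptothecin, exposed to pin-transferred compounds, and grown at 37 °C for at least 48 hr. Viability was read as ATP luminescence.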
HT1080 IDH1KD tx = HT-1080 IDH1 knockdown cell toxicity (counter line); AID 686971; 360,000 compounds, 2% hits; Potency, µM (top dose mostly 46.1 µM), for inactives: at the top dose activity, negative = toxicity, hits mostly cytotoxic; HT-1080 IDH1 knockdown viability, ATP luminescence, 48 h;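 further: potency means the concentration at half of the fitted maximal effect; 0% = DMSO wells and -100% = cell-free medium wells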
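IDH1KD HT-1080 cells, 750/well, RPMI + 5% FBS; compound pinned after 2 h settling; 48 h, 37 °C; CellTiter-Glo luminescence; % activity normalised to DMSO and no-cell wells; curves fitted, classed by r2 and efficacy.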
Active calls of the source: *; u = inconclusive; x = no result shown; [ ] = remark or other dose. Unless noted, the call rests on the fitted dose curve; in most records, active means well fitted curve in the direction sought with a large enough effect; inconclusive means small, poorly fitted or top-dose-only effect, or another doubt; inactive means no such curve, though single readings can be large; an effect the other way counts as inactive or inconclusive. Unless noted, on the % scale 0 is the no-effect control and ±100 the full control effect.

SMILES	HT1080NT lethal	DT40 TDP1 no CPT	uPA surface inh	IL-1B inflam inh	DT40 TDP1 CPT	HT1080 IDH1KD tx
NC(=O)c1ccc(C(F)(F)F)n(Cc2cccc(Cl)c2)c1=O	u	-25%	x	-5	-18%	u
COc1ccc(S(=O)(=O)N2CCOCC2)cc1NC(=O)c1cc2ccccc2o1	-12%	13µM*	-7%	-18	u	-3%
Cc1ccc(-c2nc3ccccc3o2)cc1NC(=O)c1cccc2c(Cl)cccc12	x	-23%	x	x	u	x
CCOc1ccc(N(CC(=O)Nc2ccccc2OC)S(C)(=O)=O)cc1	-19%	u	u	8	u	u
Cn1c(=O)c(-c2ccc(Cl)cc2)nc2cnc(Nc3ccccc3)nc21	x	13%	x	x	6%	x
O=c1[nH]c(/C=C/c2ccc(Br)cc2)nc2ccccc12	-2%	-12%	u	-8	-10%	15%
CCOC(=O)c1oc2ccccc2c1NC(=O)c1ccccc1OC	-6%[9.24 µM]	u	x	u	u	u
CC1CCN(S(=O)(=O)c2ccc3c(ccn3CC(=O)NCc3ccccc3F)c2)CC1	x	u	x	x	21µM*	x
CCC(C)c1ccccc1NC(=O)CN(C)CCOc1ccc(Cl)cc1 (stereo not drawn)	u	23µM*	4%	-77*	u	u
Cc1ccc2c(c1)c1c3n2CCN=C3CCC1	-1%	-29%	-1%	-96*	-25%	-4%
CCOc1cc2c(C#N)c(N(CC)CC)nc(N)c2c(N)n1	-6%	16µM*	1%	u	u	-3%
CN(C)C(=O)CSc1nc(-c2ccccc2)nc2c1CCCC2	-28%	u	-7%	-70*	u	u
COc1ccc(NC(=O)c2cc(C3CCCCN3S(C)(=O)=O)on2)c(C)c1 (stereo not drawn)	13%	-4%	x	0	-11%	u
O=C(Nc1cccnc1)c1ccc(COc2ccccc2Cl)o1	u	21µM*	-9%	-8	18µM*	21µM*
CCOc1cc(N2CCOCC2)c(OCC)cc1NC(=O)COC(=O)CCOc1ccc(C)cc1	3%	u	-3%	-2	u	0%
CC1C(=O)N(Cc2cn(CC3CCCCC3)nn2)CCS(=O)(=O)N1Cc1ccc(-c2ccc(Cl)c(Cl)c2)cc1 (stereo not drawn)	u	9.2µM*	x	14	10µM*	-25%
Cc1ccc(S(=O)(=O)Nc2cc(C(=O)NCCN(C)C)ccc2N2CCCCC2)cc1	u	16µM*	-9%	u	u	u
CCn1c2ccc(C)cc2c2nc3cc(C(=O)O)ccc3nc21	-21%	u	2%	-11	-28%	-23%
CCOc1ccccc1OCCCC(=O)Nc1sccc1C(N)=O	-12%	16µM*	-5%	28	u	0%
CCN(CC)c1ccc(C(=C2C=CC(=[N+](CC)CC)C=C2)c2ccc(S(=O)(=O)O)cc2S(=O)(=O)[O-])cc1	23µM*	u	u	-94*	23µM*	u
CN(C)C(CNC(=O)c1cc(S(=O)(=O)N(C)c2ccc(F)cc2)ccc1Cl)c1cccs1 (stereo not drawn)	-5%	5.8µM*	0%	1	5.8µM*	-7%
CCOC(=O)c1c(C)[nH]c(CCC(=O)Nc2c(C)cccc2CC)c1C	x	16µM*	x	x	u	x
COC(=O)/C=C1\SC(N2CCOCC2)=C(c2ccc(OC)cc2)C1=O	9%	1%	-24%	25	-28%	8%
Cc1ccccc1-c1cc2nc(OCC3CCCO3)n(C)c(=O)c2s1 (stereo not drawn)	-1%	u	x	24	u	0%
CCN(CC)C(=O)c1ccc2c3c(cccc13)C(=O)N(CCc1ccc(OC)c(OC)c1)C2=O	0%	8.2µM*	-3%	-73*	8.2µM*	11%
SMILES	HT1080NT lethal	DT40 TDP1 no CPT	uPA surface inh	IL-1B inflam inh	DT40 TDP1 CPT	HT1080 IDH1KD tx
Cc1nc2ccc([N+](=O)[O-])cc2nc1C	1%	6%	4%	9	-23%	0%
COc1ccc(Cl)cc1NC(=O)CSc1nc2ccsc2c(=O)n1CC1CCC(C(=O)O)CC1 (stereo not drawn)	-4%	u	5%	31	u	-3%
O=C(Nc1ccc(N=Nc2ccccc2)c(NC(=O)C2CCCO2)c1)C1CCCO1 (stereo not drawn)	u	21µM*	4%	-83*	8.2µM*	u
O=C(Nc1ccc(F)c(Cl)c1)C1CCCN(S(=O)(=O)c2cccc3nsnc23)C1 (stereo not drawn)	x	23µM*	x	x	16µM*	x
OC(CN1CCN(c2cccc(C(F)(F)F)c2)CC1)c1c[nH]c2ccccc12 (stereo not drawn)	u	23µM*	17%	1	u	u
CCOC(=O)Cn1nc(N2CCN(c3ccc(F)cc3)CC2)ccc1=O	x	u	x	x	-15%	x
COc1ccc(CCN=c2c([N+](=O)[O-])nn(-c3cccc(C)c3)n2O)cc1OC	-24%	u	-91%	-20	10µM*	-22%
COc1ccc(NCc2cc(=O)oc3cc(NC(C)=O)ccc23)cc1	8%	-18%	5%	-9	10%	2%
C[C@@H]1CN([C@H](C)CO)C(=O)Cc2cc(NC(=O)Cn3cnnn3)ccc2O[C@@H]1CN(C)Cc1ccc(Cl)c(Cl)c1	-2%	u	10%	-59*	18µM*	-16%
CC[C@H](C)[C@@H](CNC)NC[C@@H](Cc1ccc(O)cc1)NCC(C)(C)C	-10%	-29%	-10%	-14	u	2%
CCOC(=O)N1CCN(C(=O)CSc2nc3c([nH]c4ccccc43)c(=O)n2CC)CC1	1%	15µM*	-12%	-9	u	-3%
O=C(Cc1csc(Nc2nc(=S)[nH]c3ccccc23)n1)N1CCN(c2cccc(Cl)c2)CC1	u	15µM*	2%	64	15µM*	-17%
Cc1ccccc1CC1(CO)CCCN(Cc2ccc(C#CC(C)(C)O)cc2)C1 (stereo not drawn)	-23%	u	3%	-29	u	-14%
Cc1ccc(CN(Cc2ccco2)C(=S)NCC(=O)O)cc1	0%	-6%	-2%	10	0%	0%
COc1ccccc1C(O)c1nccn1Cc1ccccc1 (stereo not drawn)	x	-2%	x	x	-12%	x
CSCCC(C(=O)Nc1c(C)cccc1C)N1CCN(c2ccc(C(F)(F)F)cn2)CC1 (stereo not drawn)	0%	-26%	x	5	-4%	8%
CC(C)N1CCC1(C)C(=O)Nc1cc(-c2ccccc2)nn1C (stereo not drawn)	24%	-7%	x	16	-16%	24%

Source: PubChem BioAssay (National Center for Advancing Translational Sciences (NCATS))
